In the library only some 3.7% were active in any assay of this set; here they are far more common.
BoNT A protease = BoNT/A light chain protease inhibitors, primary screen, biochemical, flow cytometry, MLPCN library | AID 588499, 2011 | Botulinum neurotoxin type A light chain protease (Clostridium botulinum A str. ATCC 3502) | multiplex microsphere protease substrate cleavage | inhibition, % at 10 µM | hit rate 0.17% among 360,000
Autofluor counter = flagged as autofluorescent in microsphere protease counterscreen; compound autofluorescence counterscreen, microsphere flow cytometry; hits give high values; hit rate 3.1% among 360,000; fluorescence intensity (test concentration not listed); in the data active = fluorescence intensity above about 16000; inconclusive = no clear call, values can overlap the other calls
Anthrax LF prot = Bacillus anthracis LF protease inhibitors, primary screen, biochemical, multiplex microsphere, MLPCN library; AID 588501, 2011; inhibition, % at 10 µM; hit rate 0.12% among 360,000; multiplex microsphere protease cleavage assay
BoNT-F LC inh = BoNT/F light chain protease inhibitors, primary screen, biochemical, flow cytometry, MLPCN library; Botulinum neurotoxin type F light chain protease (Clostridium botulinum); Multiplex microsphere protease cleavage assay; inhibition, % at 10 µM; hit rate 0.22% among 360,000; AID 588497, 2011; in the data active = inhibition above about 35%, passing the limit was not always enough; inconclusive = no clear call, values can overlap the other calls
MazF activator = activators of E. coli MazEF toxin-antitoxin RNase, primary screen, biochemical, fluorescence, uHTS; activation, % at 20 µM; AID 504720, 2011; FAM/BHQ RNA-DNA oligo cleavage fluorescence, 5 h; hit rate 0.32% among 350,000; Endoribonuclease toxin MazF (Escherichia coli (strain K12)), P0AE70; in the data active = activation above about 50%
Target sequence (P0AE70 whole entry, looked up): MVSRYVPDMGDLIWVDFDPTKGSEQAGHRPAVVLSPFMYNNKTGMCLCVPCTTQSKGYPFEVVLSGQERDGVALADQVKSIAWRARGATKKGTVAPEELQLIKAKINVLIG
Each line names hits and unclear results; the compound was inactive in the other large screens. Rule as the data show it, unless noted: active = inhibition above about 30%; inconclusive = no clear call, values can overlap the other calls; inactive = below that.

COc1cc(NC(=O)C2CCCCC2)c(OC)cc1NC(=O)CCC(=O)NCc1ccco1	Autofluor counter 22591
O=C(c1cc2ccccc2o1)N1CCN(S(=O)(=O)c2c(F)cccc2F)CC1	Autofluor counter 20189
CCNC(=O)C1(C)CCCN1C(=O)c1cnc2ccccc2n1 (stereo not given)	none (no result: MazF activator)
O=C(C1=NOC2(C1)C(=O)Nc1ccccc12)N1CCOCC1 (stereo not given)	none (no result: MazF activator)
CCN1CCN(c2ccc(NC(=O)c3cccc4ncccc34)cc2)CC1	BoNT A protease inconclusive, Autofluor counter 22120
Cc1cccc(CN2[C@H](CO)C=CS2(=O)=O)c1	none (no result: MazF activator)
Nc1ccc(-c2c3ccc(=O)cc-3oc3cc(O)ccc23)cc1C(=O)O	Anthrax LF prot 128, BoNT-F LC inh inconclusive (no result: MazF activator)
COc1ccc(CCNc2ccncn2)cc1OC	Autofluor counter 23028
COc1ccc(-c2nc3ccccc3c(=O)n2-c2cccnc2)cc1	BoNT A protease inconclusive, Autofluor counter 22591
CC(=O)Cc1ccccc1OCC(=O)O	Autofluor counter 16749
Cc1ccc(C(=O)Oc2ccc(Br)cc2C(=S)N2CCOCC2)cc1	none
CN(C)S(=O)(=O)N1CCN(S(=O)(=O)N(C)C)CC1	none
CC(C)C(=O)Nc1c(-c2ccccc2Cl)c(=O)c2ccccc2n1C	none
COc1ccc(N/C=C2\CCc3ccccc3C2=O)cc1	none
Cc1ccc(N=Cc2ccc[nH]2)c(O)c1	BoNT A protease inconclusive, Autofluor counter 21732
O=C(Nc1ccc(F)cc1)Nc1ccc(Cl)cn1	Autofluor counter 18496
CCOc1ccc(S(=O)(=O)N2CCCCC2)cc1NC(=O)Cc1ccsc1	none
CC(NC(=O)c1cccc(Cn2cc([N+](=O)[O-])cn2)c1)c1ccc(C(C)(C)C)cc1 (stereo not given)	Autofluor counter 19892
COc1cccc(CCC(=O)N(C)C2CCCN(Cc3ccccc3F)C2)c1 (stereo not given)	BoNT-F LC inh 36
Cc1ccccc1C(C)(O)c1cnc(C)n1Cc1ccccc1 (stereo not given)	none
Cc1ccc2cc(C(c3nnnn3C3CCCC3)N3CCN(c4ccc(F)cc4)CC3)c(=O)[nH]c2c1 (stereo not given)	Autofluor counter 22513
Cc1[nH]c2ccccc2c(=O)c1CN1CCCCCC1	none
COc1ccc(OC)c(NC(=O)C(CCSC)NS(=O)(=O)c2cccs2)c1 (stereo not given)	none
O=C(Nc1ccn(Cc2c(F)c(F)cc(F)c2F)n1)c1ccc(COc2cc(Cl)ccc2Cl)o1	Autofluor counter 22103
CCNC(=O)c1c(NC(=O)c2cc(-c3cc(C)cc(C)c3O)n[nH]2)sc2c1CCCC2	none
CC(C(=O)Nc1ccc(C(=O)O)cc1)N1C(=O)c2ccccc2C1=O (stereo not given)	Autofluor counter 20892
COC(=O)[C@]12CCCCC=C1N(Cc1ccc(Cl)cc1Cl)C(=O)[C@H](CC(=O)NCC1CCCCC1)C2	none (no result: MazF activator)
CCC(=O)Nc1sc2c(c1C(N)=O)CCC2	Autofluor counter 23030
O=S(Cc1ccc(Br)cc1)Cc1nnc(SCc2c(Cl)cccc2Cl)n1-c1ccccc1 (stereo not given)	none
O=C(Nc1ccc(NC(=O)c2sc3ccccc3c2Cl)cc1Cl)c1ccco1	Autofluor counter 19130
CCCCNc1nc(-c2ccccc2)nc(-n2ccnc2)n1	none
Cc1cccc(NC(=O)c2ncn3c2C(=O)NC[C@H]3C)c1	none
Cc1cc(C)c2c(=O)n(CC(=O)Nc3cccc(Cl)c3C)sc2n1	BoNT A protease 54
CN(C)c1ccc2c(c1)OC(N)=C(C#N)C2c1cccc(F)c1 (stereo not given)	MazF activator 51.6
CCOC(=O)c1c(C)n(C)c2ccc(OCC(O)CN(CC)CC)cc12 (stereo not given)	none
O=C(NCc1ccccc1F)C1CCN(C(=O)NCc2ccccc2)CC1	Autofluor counter 17003
O=S(=O)(c1ccccc1)c1cnn(-c2ccccc2)c1-c1ccc(Cl)cc1	BoNT A protease inconclusive, Autofluor counter 22953
CCOc1ccccc1NC(=O)CN(c1ccc(OC)cc1)S(=O)(=O)c1c(C)noc1C	Autofluor counter 16905
COc1cc(OC)cc(C(=O)NCC2CCCN(C(=O)c3csc(C(C)C)n3)C2)c1 (stereo not given)	none
CC1(C(=O)Nc2ccc3nc[nH]c3c2)CCN1C(=O)CCc1ccccc1 (stereo not given)	none (no result: MazF activator)
Clc1ccc2c(c1)[C@H]1OCC[C@H]1[C@@H](c1ccco1)N2	none
COc1ccc(C(=O)c2c[nH]c(C(=O)NCCCn3ccnc3)c2)cc1	none
Cc1ccc2nc(C)cc(C(=O)NC3CCCCCC3)c2c1	none
CCCCOc1ccc(C(O)(CCC)CCN2CCOCC2)cc1 (stereo not given)	none
O=C(CC[C@H]1O[C@@H](n2ccc(=O)[nH]c2=O)[C@H](O)[C@@H]1O)N[C@H](Cc1ccccc1)C(=O)NCc1cccs1	none (no result: MazF activator)
COc1ccc(Cl)cc1NC(=O)CSc1nnc(CNC(=O)c2cccs2)o1	none
Cc1c(Cl)cccc1Nc1nc(N)nc(CSCCO)n1	none
Cc1cc(-c2ccccc2)nc(N2CCC(C(=O)NC(C)C)CC2)n1	Autofluor counter 16521
O=S(=O)(Cc1ccccc1Cl)NCCc1ccc(F)cc1	none
CC(=O)Nc1ccc(S(=O)(=O)N2CCN(C(=O)N3CCOCC3)CC2)cc1	none
Cc1nn(C(=O)c2cccnc2)c(C)c1C	Autofluor counter 20525
CC1(C(=O)NS(=O)(=O)C2CC2)CCCN(C(=O)c2ccc3c(c2)OCO3)C1 (stereo not given)	none (no result: MazF activator)
CCC1CCc2[nH]nc(C(=O)O)c2C1 (stereo not given)	none
C=CCN(c1ccc(C(=O)NC(C)C)cc1)S(C)(=O)=O	Autofluor counter 23751
O=C(c1cccc(S(=O)(=O)N2CCOCC2)c1)N1CCCc2ccccc21	none
O=C(NC(Cc1ccc(O)cc1)C(=O)N=Nc1c(O)[nH]c2ccccc12)c1ccccc1 (stereo not given)	none
CC[C@]12c3[nH]c4ccc(Cl)cc4c3CCN1C(=O)[C@@H](CC(=O)NCc1ccc(OC)c(OC)c1)C[C@@H]2C(=O)N1CCN(C(=O)c2ccco2)CC1	none
COC(=O)Cn1c(=O)n(CCc2ccccc2)c(=O)c2c3c(sc21)CCCC3	none
c1ccc(-c2nc(NC3CC3)nc(-n3ccnc3)n2)cc1	Autofluor counter 21514
Cc1cccc(C(=O)Nc2cccc(S(=O)(=O)NCc3ccco3)c2)c1	none
O=C(CCC(=O)Nc1ccccc1Cl)NNC(=O)c1ccco1	none
CC(C)NC(=S)N(C)C1(c2ccccc2Cl)CCCCC1=O (stereo not given)	none
